Experimental data reported in PubChem BioAssay AID781 (Emory University Molecular Libraries Screening Center, 2007).
Among all 220,000 compounds or so, about 1,600 (0.73%) were called active. This is one part of a sample in which actives are shown more often than they occur. Unmarked numbers belong to inactive results.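 How the source made its calls: active means inhibition above about 70% (limit read from the data); inactive means the rest.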

Target: 14-3-3 protein zeta/delta (Bos taurus) (UniProt P63103)
Experiment: disruptors of 14-3-3 zeta phospho-Bad complex – biochemical, TR-FRET, bovine 14-3-3 zeta, primary screen (AID 781);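 further: 0% = full 14-3-3 plus peptide FRET controls and 100% = background without 14-3-3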
Conditions: TR-FRET 14-3-3zeta/Dy647-pBad peptide displacement, 1 h; at 21.7 µM; hits give high values

Sequence of 14-3-3 protein zeta/delta (Bos taurus) (P63103 whole entry, looked up): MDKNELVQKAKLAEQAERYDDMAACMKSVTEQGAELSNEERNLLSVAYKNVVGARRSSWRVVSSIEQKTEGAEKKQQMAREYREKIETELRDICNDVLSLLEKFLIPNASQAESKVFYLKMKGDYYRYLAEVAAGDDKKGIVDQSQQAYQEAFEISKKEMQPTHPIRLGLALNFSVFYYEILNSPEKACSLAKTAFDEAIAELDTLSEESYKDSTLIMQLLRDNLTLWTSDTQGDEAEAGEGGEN

Compound	inhibition
COc1ccc(-c2csc(NC(=O)c3ccc(N4C(=O)CCC4=O)cc3)n2)cc1OC	-4.66%
Cc1ccc(C(=O)OC(C)CN2CCOCC2)cc1 (centres undefined)	-4.58%
Cc1c(C)c(C)c2[nH]c(=S)[nH]c2c1C	-0.36%
NC(N)=N/N=C/c1ccc(Cl)c([N+](=O)[O-])c1	22.1%
C/C=C(/C)C(=O)Nc1cccc(C2=NOC3(C2)C[C@@H](C(N)=O)N(C(=O)C2(C)CC2)C3)c1 (some centres undefined)	-2.68%
CCc1ccc(S(=O)(=O)NCC(O)COc2ccc(OC)cc2)cc1 (centres undefined)	-1.31%
COc1cc(/C=N\NC(=O)c2nonc2N)c(OC)cc1Br	71.1% [fluorescence artefact?] (active)
CC(=O)Nc1ccc(S(=O)(=O)Nc2nccc(/C=C/c3ccccc3F)n2)cc1	-3.98%
OC(c1ccccc1)C(CN1CCOCC1)c1ccccc1 (centres undefined)	6.57%
O=C(N/N=C/c1ccco1)c1csc2c1CCCC2	-2.18%
COc1cccc(CN(C)CC(=O)Nc2sc3c(c2C#N)CCC3)c1	-5.48%
COc1cc(CN2CC(C)CC(C)C2)cc([N+](=O)[O-])c1O (centres undefined)	-15.1%
O=C(CN1CCCCC1)Nc1ccccc1Cl	-5.94%
CS(=O)(=O)c1ccc2nc(NC(=O)CN3CCCCCC3)sc2c1	66.8%
COc1cc(OC)c(/C=N/NC(=O)c2ccc([N+](=O)[O-])cc2)cc1Br	5.09%
NC(N)=N/N=C/c1ccc(OCc2ccc(Cl)cc2Cl)cc1	98.2% [fluorescence artefact?] (active)
COC(=O)COc1ccc(C2NC(=O)NC(C)=C2C(=O)NCc2ccccc2)cc1OC (centres undefined)	-4.82%
Fc1ccccc1COc1ccccc1CNCc1ccncc1	75.9% (active)
CCOc1ccc(C(=O)N(Cc2ccc(N(C)C)cc2)C2CCS(=O)(=O)C2)cc1 (centres undefined)	-6.02%
COc1cccc(CNCCc2c[nH]c3ccccc23)c1OCc1ccccc1F	29.9%

Compound	inhibition
CCc1cc2c(N3CCN(c4nnc(CC)s4)CC3)ncnc2s1	76.6% (active)
O=C(c1ccc2c(c1)N(Cc1ccc(F)cc1)C(=O)c1ccccc1S2(=O)=O)N1CCN(c2ccccn2)CC1	-4.43%
COc1ccc(OC(C)C(=O)NCCc2nc3ccccc3[nH]2)cc1 (centres undefined)	4.28%
NC(=O)c1c(NC(=O)CSc2nnc(-c3ccco3)n2N)sc2c1CCCC2	-2.7%
CN(C)S(=O)(=O)c1cccc(-c2nn(-c3ccccc3)cc2/C=C2\SC(=S)N(CC(=O)O)C2=O)c1	12%
Cc1ccc(OCC(=O)Nc2ccc(S(=O)(=O)Nc3ccccn3)cc2)cc1	-3.5%
Cc1nnc(SCCCCSc2nnc(C)c(=O)[nH]2)[nH]c1=O	-6.9%
CN1c2ccccc2-c2nc3ccccc3n2C1c1ccco1 (centres undefined)	-9.91%
Cc1ccc(OCC(=O)Nc2ccc(-c3nc4ncccc4o3)cc2)cc1	78.8% (active)
CCCCOc1ccc(N(CC(=O)NC(C)C)C(=O)CCC(=O)Nc2ccccn2)cc1	-8.63%
CCN(c1ccccc1)S(=O)(=O)c1ccc(NC(=O)C(C)(C)C)cc1	4.53%
c1ccc(COc2ccccc2CNCc2cccnc2)cc1	77.2% (active)
O=S1(=O)C=C(SCCN2CCCC2)c2ccccc21	71.3% (active)
CC(=O)NNC1=Nc2ccccc2N(C)C(C)C1 (centres undefined)	-5.76%
CCOc1ccc(N=C2NC(=O)S/C2=C\c2ccc(O)cc2)cc1	70.4% [fluorescence artefact?] (active)
CCOC(=O)C1CCN(C(=O)/C=C/c2cc(OC)c(OC)c(OC)c2)CC1	-11.5%
Cn1c(N)c(C(=O)COC(=O)c2ccccc2NCc2ccco2)c(=O)n(C)c1=O	0.84%
CCc1ccccc1NC(=O)CN(C)C(=O)COc1ccc(C)nc1[N+](=O)[O-]	-17.4%
COc1ccccc1/C=C/C=N/NC(=O)CN1CCN(Cc2ccccc2)CC1	-5.86%
